Screening results from PubChem BioAssay.
This is a sample that favours compounds with a hit; in the whole collection about 1.1% have one here.
Tb PGK inh: qHTS Assay to Find Inhibitors of Phosphoglycerate Kinase; Phosphoglycerate kinase, glycosomal (Trypanosoma brucei brucei), P07378; actives 0.043% (n = 380,000); PGK/GAPDH coupled, Kinase-Glo luminescence, 60 min; Potency, µM (doses to about 57.5 µM), for inactives: at the top dose activity change, negative = inhibition, hits mostly inhibitors; AID 602233, 2012; also: nearly all actives have a fitted effect of over 60% in size
Target sequence (P07378 whole entry, looked up): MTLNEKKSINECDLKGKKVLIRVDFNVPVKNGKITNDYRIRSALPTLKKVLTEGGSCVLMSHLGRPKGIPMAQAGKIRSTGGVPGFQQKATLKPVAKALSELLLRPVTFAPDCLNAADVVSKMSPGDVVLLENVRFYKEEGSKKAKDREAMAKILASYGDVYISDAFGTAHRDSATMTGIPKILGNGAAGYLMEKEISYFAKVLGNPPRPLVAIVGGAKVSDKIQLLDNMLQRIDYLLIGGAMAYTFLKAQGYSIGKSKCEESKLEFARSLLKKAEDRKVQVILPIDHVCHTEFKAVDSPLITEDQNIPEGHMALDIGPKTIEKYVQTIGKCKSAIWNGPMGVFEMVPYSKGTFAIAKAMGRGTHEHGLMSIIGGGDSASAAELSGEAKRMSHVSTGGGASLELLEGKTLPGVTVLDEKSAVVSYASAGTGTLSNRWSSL
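Luminescent ATP detection (Kinase-Glo Plus) follows a 60-minute room-temperature incubation, with wells lacking PGK as controls. Buffer: 100 mM TEA (pH 7.6), 5 mM MgCl2, 0.01% Tween-20. Coupling enzyme GAPDH (100 nM final) supplies unstable 1,3-BPG in-well.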
Tb PFK block: qHTS Assay to Find Inhibitors of T. brucei phosphofructokinase. ATP-dependent 6-phosphofructokinase (Trypanosoma brucei brucei), O15648. T. brucei PFK, ADP-Glo luminescence. Potency, µM (highest dose often 57.5 µM), without a hit: top-dose activity, negative = inhibition, hits mostly inhibitors. actives 0.17% (n = 330,000);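 also: 0% = uninhibited 1x PFK enzyme wells and -100% = no-enzyme wells; nearly all actives have a fitted effect of over 60% in size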
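Activity is normalized to no-enzyme wells (full inhibition) and 1.25 nM enzyme wells (no inhibition). Reaction: 0.5 mM F6P, 0.1 mM ATP, 45 min RT, ADP-Glo luminescence; concentration-response curves fitted and classed by quality.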
Pin1 inhibitor: qHTS Assay to Find Inhibitors of Pin1 | Peptidyl-prolyl cis-trans isomerase NIMA-interacting 1 (Homo sapiens), Q13526 | Pin1 FP peptide displacement, HiFluor488, 10 min | Potency, µM (doses to about 115 µM), without a hit: at the top dose activity, negative = inhibition, actives largely listed as inhibitors | actives 0.009% (n = 390,000) | AID 504891, 2011; active = well fitted inhibition curve with a large enough effect in the polarisation, with a control signal flat, not every such curve was filed as active; inconclusive = small, poorly fitted or top-dose-only effect, or effect the other way, or a change in a side signal; inactive = no such curve, though single readings can be large or run the other way; the % refers to the polarisation
VDR inhibitor: Inhibitors of the vitamin D receptor (VDR): qHTS; VDR-SRC2-3 peptide fluorescence polarization, 2 h; AID 504847, 2011; actives 0.93% (n = 400,000); Potency, µM, for the others: max response, negative = inhibition, hits mostly inhibitors; Vitamin D3 receptor (Homo sapiens), P11473
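Two reagent solutions held at 4 deg C in the dark were dispensed, compounds pinned at 23 nl, and the mixture incubated 2 h at room temperature. Read-out: fluorescence polarization of VDR–SRC2-3 peptide binding.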
GLS inh: qHTS for Inhibitors of Glutaminase (GLS). GLS enzymatic activity, qHTS titration. Potency, µM (series often up to 45.5 µM), for the others: top-dose activity change, negative = inhibition, actives largely listed as inhibitors. actives 0.21% (n = 410,000)
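hKGA in 45 mM KH2PO4 (pH 8.2), 0.02% Tween-20 with compound, then 1mM L-Glutamine (stock as added) plus glutamate oxidase/HRP/Amplex red coupling mix. Fluorescence read initially and after 30 min at RT; signal change reflects glutamate formation.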
Numbers without * were called inactive; i = inactive; u = inconclusive; x = no result shown; ! = not confirmed by another sample; [ ] = remark or other dose. Unless noted, calls follow the shape of the dose curve; as a rule, active = well fitted curve in the direction sought with a large enough effect; inconclusive = small, poorly fitted or top-dose-only effect, or another doubt; inactive = no such curve, though single readings can be large; an effect the other way counts as inactive or inconclusive. Unless noted, % is scaled to controls: 0 for no effect and ±100 for the full control effect; potency is read from the fitted curve at half-maximal effect.

SMILES | Tb PGK inh | Tb PFK block | Pin1 inhibitor | VDR inhibitor | GLS inh
Cc1ccc(CNC(=O)c2cc(Sc3ccc(F)cc3F)nc3ccccc23)cc1 | i | x | 1% | 15% | 1%
CCOc1cc(CNc2ccc(N3CCCC3)cc2)cc(Cl)c1OC | 1% | 1% | -3% | u | 20%
CCOc1ccccc1CNc1ccc(O)cc1 | -5% | -12% | -10% | 40µM* | -21%
CCNC(=O)C1(C)CCCN(C(=O)c2sccc2C)C1 (stereo unspecified) | x | x | x | x | -1%
O=C(C1CCC(Cn2c(=O)c3sccc3n(Cc3ccccc3)c2=O)CC1)N1CCOCC1 (stereo unspecified) | 7% | x | 3% | 9% | 5%
O=C(/C=C/c1cccs1)NC1CCS(=O)(=O)C1 (stereo unspecified) | -7% | 2% | -5% | 89µM* | 24%
COc1ccc(C=NNc2ccc(S(=O)(=O)Nc3ccccc3C(=O)O)cc2[N+](=O)[O-])c(OC)c1 | u | 3% | x | 89µM* | 13%
Cn1nnnc1SCC1=C(C(=O)O)N2C(=O)C(NC(=O)C(O)c3ccccc3)C2SC1 (stereo unspecified) | x | x | x | 50µM* | x
CN(C)c1ccc(C=Nc2ccccc2)cc1 | x | 1% | 9% | -2% | 20%
CCC(Sc1nncn2c1cc1occc12)C(=O)Nc1ccc(C)c(Cl)c1 (stereo unspecified) | 9% | x | 45% | -1% | -2%
CCOc1ccc(C(=O)Nc2cc(C)ccn2)cc1 | u | -27% | -1% | 35µM* | u
CC(C(=O)OCC(=O)NC1CCCCC1)N1C(=O)c2ccccc2C1=O (stereo unspecified) | -5% | 8% | 0% | -12% | 2%
COc1cn(CC(=O)Nc2c(C)cc(C)cc2C)c(CN2CCCCC2)cc1=O | -2% | x | -10% | 14% | 0%
COc1cc(C/C=C/c2ccccc2)c(OC)cc1O | x | x | x | 50µM* | x
CSCCC(NS(=O)(=O)c1ccccc1)C(=O)Nc1nccs1 (stereo unspecified) | -9% | -2% | 0% | 8% | -5%
Cn1nnnc1SCC1=C(C(=O)O)N2C(=O)[C@@H](NC(=O)[C@H](O)c3ccccc3)[C@H]2SC1 | u | 3% | 3.2µM* | -25% | 10µM*
CC(NC(=O)/C(C#N)=C/c1ccc([N+](=O)[O-])o1)c1ccccc1 (stereo unspecified) | i | -18% | u | 25µM* | -3%
N#Cc1ccccc1Cn1cc(/C=C/[N+](=O)[O-])c2ccccc21 | -4% | 4% | u | 32µM* | 12%
Cc1ccc2nc(-c3ccccc3)cn2c1 | u | u | -3% | 7% | 9%
O=S(=O)(Nc1cc(Sc2cccc3cccnc23)c(O)c2ccccc12)c1ccc(F)cc1 | -8% | -2% | u | 22µM* | 0%
COc1ccc(-c2ccc(C(=S)N3CCN(C(C)=O)CC3)o2)cc1 | 4%[11.5 µM] | -6% | 4% | 79µM* | 13%
N#Cc1nc(Nc2cc(F)cc(F)c2)c2ncn(C3CCCC3)c2n1 | x | x | 21% | x | x
COc1ccc(CNc2ncncc2-c2ccoc2)c(OC)c1 | x | x | x | 50µM* | x
CCCSS/C(CCO)=C(/C)N(C=O)Cc1cnc(C)nc1N | x | x | x | 25µM* | -5%
CSc1nc(=S)cc(C)[nH]1 | i | -23% | u | 50µM* | -25%
CCCN(Cc1cccs1)C(=O)Nc1cc(C)ccc1OC | 1% | x | 0% | 12% | 1%
Nc1nc2cc(S(=O)(=O)N3CCOCC3)ccc2o1 | i | 0% | 2% | 40µM* | -21%
